RAD52 inh: RAD52 DNA annealing inhibitors, primary screen, biochemical, FRET, single point, set 2; recombinant RAD52 DNA annealing, FRET fluorescence; inhibition, % at 18.7 µM; actives 0.46% (n = 360,000); AID 651710, 2012;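 active = every replicate showing at least 50% inhibition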
RAD54 inh: inhibitors of human RAD54 branch migration, primary screen, biochemical, fluorescence, single point; inhibition, % at 10.4 µM; actives 0.14% (n = 360,000); AID 602329, 2012; DNA repair and recombination protein RAD54-like (Homo sapiens), Q92698; RAD54 Holliday junction branch migration, FAM/BHQ fluorescence;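 active = mean normalized replicate activity at least 40 and at least half of replicates scoring 40 or more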;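 also: inhibitors cause a drop in the FAM fluorescence signal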
UBC13 inh: UBC13 polyubiquitin chain formation inhibitors, primary screen, biochemical, TR-FRET, uHTS. inhibition, % at 20 µM. actives 0.47% (n = 330,000); in the data active = inhibition above about 45%, passing the limit was not always enough
FID counter: compounds displacing fluorescent DNA intercalator, primary screen, artefact control for HCV NS3 helicase inhibitor project, biochemical, FID fluorescence; DNA fluorescent intercalator displacement; actives 0.17% (n = 290,000); inhibition, % at 7.9 µM; in the data active = inhibition above about 37%;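 also: higher means more ethidium bromide displaced from hairpin DNA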
MIN6 prolif: inducers of MIN6 beta-cell proliferation, primary screen, ATP luminescence, uHTS. AID 2380, 2010. MIN6 cells proliferation, ATPlite luminescence, 48 h; cells starved in 0.2% serum; 100% = growth in 10% serum. actives 0.29% (n = 330,000). proliferation, % at 10 µM;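 active = compounds whose signal lies at least 3.5 SD above the mean of all wells on their plate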
PREPL inhibitor: PREPL enzyme inhibitors, primary screen, biochemical, fluorescence polarization; actives 0.68% (n = 320,000); recombinant PREPL, fluorescence polarization activity-based probe; inhibition, % at 5.96 µM; in the data active = inhibition above about 43%
DNA binder FP: DNA-binding compounds via dye displacement, dose response, artefact control for RAD52 inhibitor project, biochemical, fluorescence polarization, cherry-pick; shares compounds with RAD52 inh; Salmon sperm DNA/acridine orange FP displacement; AC50, µM; actives 8% (n = 1,000); AID 652128, 2013;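 active = fitted half-maximal concentration for signal loss at or below twice the highest dose tested, in every separate run, actives reach about 64 µM in these data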
Of the large screens only hits and unclear results are named; the others gave an inactive call (follow-up assays come after a bar, where shown). Most compounds without a hit are left out; they make up all but 1.3% or so of the library.

CC(C)C#Cc1ccc2c(c1)O[C@@H](CN(C)C)[C@H](C)CN([C@@H](C)CO)S2(=O)=O	none (no result: UBC13 inh, FID counter, MIN6 prolif, PREPL inhibitor)
COc1cc(OC)c2c(-c3ccccc3)cc(=O)oc2c1C(CCN1CCOCC1)c1ccc(N(C)C)cc1 (stereo not given)	none (no result: UBC13 inh, FID counter, MIN6 prolif, PREPL inhibitor)
CCN1CCN(c2cc(C)c3cc(NC(=S)NCc4cccs4)ccc3n2)CC1	RAD52 inh 50 | DNA binder FP inactive
C[C@@H]1CN([C@H](C)CO)C(=O)Cc2cc(NC(=O)NC3CCCCC3)ccc2O[C@H]1CN(C)C(=O)Nc1ccc2c(c1)OCO2	none (no result: UBC13 inh, FID counter, MIN6 prolif, PREPL inhibitor)
CO[C@@H]1CN(C)C(=O)c2ccc(NC(=O)Nc3ccccc3F)cc2OC[C@@H](C)N(C(=O)Nc2ccccc2F)C[C@H]1C	none (no result: UBC13 inh, FID counter, MIN6 prolif, PREPL inhibitor)
COc1ccc(NC(=O)O[C@@H](C)[C@@H]2CN3CCc4c([nH]c5ccc(-c6ccc(OC)cc6)cc45)[C@@H]3C[C@@H]2N(C)C(=O)Nc2ccc(OC)cc2)cc1	RAD52 inh 53 (no result: UBC13 inh, FID counter, MIN6 prolif, PREPL inhibitor) | DNA binder FP inactive
C=CCOc1ccc(-c2nc3c(c(=O)[nH]c(=O)n3Cc3ccccc3)n2CCCOC)cc1	none
CC(C)c1ccc(CNc2nc(NCC3CC3)nc3ccsc23)cc1	RAD52 inh 71 (no result: UBC13 inh, FID counter, MIN6 prolif, PREPL inhibitor) | DNA binder FP inactive
CC(C)(C)NCC(O)CON=C1c2ccccc2-c2ccccc21 (stereo not given)	RAD52 inh 55, FID counter 45 (no result: RAD54 inh) | DNA binder FP inactive

Source: PubChem BioAssay
